# Test results reported in ChEMBL document CHEMBL1961873, “Compounds: GSK PKIS; Assays: Nanosyn kinase panel” (2012).
# “And” between values parts separate entries of the source, which are not always exact repeats. Identical values can stand only once.
# Legend:
# [1] = biological target: Casein kinase I isoform gamma-2 (Homo sapiens) (UniProt P78368); conditions: at 1 µM
# [2] = biological target: Casein kinase I isoform gamma-3 (Homo sapiens) (UniProt Q9Y6M4); conditions: at 0.1 µM
# [3] = biological target: Casein kinase I isoform gamma-3 (Homo sapiens) (UniProt Q9Y6M4); conditions: at 1 µM
# [4] = biological target: Cyclin-dependent kinase 1 (Homo sapiens) (UniProt P06493); conditions: at 0.1 µM
# Sequence of Cyclin-dependent kinase 1 (Homo sapiens) (P06493 whole entry, looked up): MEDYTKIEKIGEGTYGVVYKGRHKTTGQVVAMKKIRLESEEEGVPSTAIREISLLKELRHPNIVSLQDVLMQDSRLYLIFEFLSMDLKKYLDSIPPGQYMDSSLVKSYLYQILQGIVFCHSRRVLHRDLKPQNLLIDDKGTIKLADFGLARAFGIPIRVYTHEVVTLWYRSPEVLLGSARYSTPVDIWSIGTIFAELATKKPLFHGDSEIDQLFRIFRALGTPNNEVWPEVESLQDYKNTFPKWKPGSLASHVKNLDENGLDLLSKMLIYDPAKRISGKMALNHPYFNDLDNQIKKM
# [5] = biological target: Cyclin-dependent kinase 1 (Homo sapiens) (UniProt P06493); conditions: at 1 µM
# [6] = biological target: Cyclin-dependent kinase 2 (Homo sapiens) (UniProt P24941); conditions: at 0.1 µM
# [7] = biological target: Cyclin-dependent kinase 2 (Homo sapiens) (UniProt P24941); conditions: at 1 µM
# [8] = biological target: Cyclin-dependent kinase 2 (Homo sapiens) (UniProt P24941); conditions: at 0.1 µM; remark: listed apart in the source
# [9] = biological target: Cyclin-dependent kinase 2 (Homo sapiens) (UniProt P24941); conditions: at 1 µM; remark: listed apart in the source
# [10] = biological target: T1, CDK3/Cyclin E (Homo sapiens) (UniProt P24864+Q00526); conditions: at 0.1 µM
# T1 sequence (P24864 whole entry, looked up): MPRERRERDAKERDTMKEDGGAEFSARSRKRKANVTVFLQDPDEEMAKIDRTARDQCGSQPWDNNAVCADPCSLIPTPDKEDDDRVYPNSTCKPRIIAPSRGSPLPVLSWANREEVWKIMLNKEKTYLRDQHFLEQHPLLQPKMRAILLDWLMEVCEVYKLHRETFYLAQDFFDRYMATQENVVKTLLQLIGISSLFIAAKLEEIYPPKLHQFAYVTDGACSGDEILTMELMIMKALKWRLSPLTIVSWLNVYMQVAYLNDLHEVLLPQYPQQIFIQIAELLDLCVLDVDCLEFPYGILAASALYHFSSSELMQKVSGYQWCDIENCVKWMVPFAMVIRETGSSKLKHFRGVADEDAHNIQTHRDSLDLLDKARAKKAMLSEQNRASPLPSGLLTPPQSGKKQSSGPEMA
# T1 sequence (Q00526 whole entry, looked up): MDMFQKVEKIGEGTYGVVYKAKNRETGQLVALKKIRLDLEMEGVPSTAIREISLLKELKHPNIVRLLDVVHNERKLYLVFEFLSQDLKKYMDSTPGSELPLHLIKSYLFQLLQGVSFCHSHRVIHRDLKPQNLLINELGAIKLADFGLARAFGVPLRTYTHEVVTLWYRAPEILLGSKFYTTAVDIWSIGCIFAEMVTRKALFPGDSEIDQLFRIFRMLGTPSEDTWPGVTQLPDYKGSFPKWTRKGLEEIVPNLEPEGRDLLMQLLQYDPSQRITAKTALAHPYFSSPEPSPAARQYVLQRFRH
# [11] = biological target: T1, CDK3/Cyclin E (Homo sapiens); conditions: at 1 µM
# [12] = biological target: Cyclin-dependent kinase 4 (Homo sapiens) (UniProt P11802); conditions: at 0.1 µM
# Sequence of Cyclin-dependent kinase 4 (Homo sapiens) (P11802 whole entry): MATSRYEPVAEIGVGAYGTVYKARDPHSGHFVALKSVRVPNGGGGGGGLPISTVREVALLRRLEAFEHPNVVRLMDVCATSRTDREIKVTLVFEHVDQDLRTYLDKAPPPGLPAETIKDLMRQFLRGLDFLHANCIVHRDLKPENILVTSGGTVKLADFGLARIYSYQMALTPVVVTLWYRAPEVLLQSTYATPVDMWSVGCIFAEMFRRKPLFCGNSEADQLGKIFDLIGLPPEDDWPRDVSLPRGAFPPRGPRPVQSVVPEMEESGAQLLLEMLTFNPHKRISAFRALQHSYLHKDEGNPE
# [13] = biological target: Cyclin-dependent kinase 4 (Homo sapiens) (UniProt P11802); conditions: at 1 µM
# [14] = biological target: Cyclin-dependent kinase 5 (Homo sapiens) (UniProt Q00535); conditions: at 0.1 µM
# Sequence of Cyclin-dependent kinase 5 (Homo sapiens) (Q00535 whole entry, looked up): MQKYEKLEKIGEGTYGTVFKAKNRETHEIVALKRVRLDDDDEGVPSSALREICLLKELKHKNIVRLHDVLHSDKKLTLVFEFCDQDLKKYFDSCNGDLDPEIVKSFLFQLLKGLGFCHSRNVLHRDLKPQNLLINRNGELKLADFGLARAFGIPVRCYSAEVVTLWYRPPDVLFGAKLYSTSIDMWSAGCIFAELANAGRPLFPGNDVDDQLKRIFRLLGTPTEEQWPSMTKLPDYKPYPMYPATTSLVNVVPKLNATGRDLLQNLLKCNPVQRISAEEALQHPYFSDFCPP
# [15] = biological target: Cyclin-dependent kinase 5 (Homo sapiens) (UniProt Q00535); conditions: at 1 µM
# [16] = biological target: Cyclin-dependent kinase 6 (Homo sapiens) (UniProt Q00534); conditions: at 0.1 µM
# Sequence of Cyclin-dependent kinase 6 (Homo sapiens) (Q00534 whole entry): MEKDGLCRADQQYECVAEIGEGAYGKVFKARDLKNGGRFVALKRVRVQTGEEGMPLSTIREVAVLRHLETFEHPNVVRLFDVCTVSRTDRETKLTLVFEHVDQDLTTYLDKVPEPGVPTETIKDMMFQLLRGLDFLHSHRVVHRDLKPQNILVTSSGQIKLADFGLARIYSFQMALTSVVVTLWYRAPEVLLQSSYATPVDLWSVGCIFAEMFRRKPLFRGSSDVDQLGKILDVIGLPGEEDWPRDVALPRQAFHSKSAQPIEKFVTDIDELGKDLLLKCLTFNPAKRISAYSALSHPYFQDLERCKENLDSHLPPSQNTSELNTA
# [17] = biological target: Cyclin-dependent kinase 6 (Homo sapiens) (UniProt Q00534); conditions: at 1 µM
# [18] = biological target: Dual specificity protein kinase CLK2 (Homo sapiens) (UniProt P49760); conditions: at 0.1 µM
# Sequence of Dual specificity protein kinase CLK2 (Homo sapiens) (P49760 whole entry, looked up): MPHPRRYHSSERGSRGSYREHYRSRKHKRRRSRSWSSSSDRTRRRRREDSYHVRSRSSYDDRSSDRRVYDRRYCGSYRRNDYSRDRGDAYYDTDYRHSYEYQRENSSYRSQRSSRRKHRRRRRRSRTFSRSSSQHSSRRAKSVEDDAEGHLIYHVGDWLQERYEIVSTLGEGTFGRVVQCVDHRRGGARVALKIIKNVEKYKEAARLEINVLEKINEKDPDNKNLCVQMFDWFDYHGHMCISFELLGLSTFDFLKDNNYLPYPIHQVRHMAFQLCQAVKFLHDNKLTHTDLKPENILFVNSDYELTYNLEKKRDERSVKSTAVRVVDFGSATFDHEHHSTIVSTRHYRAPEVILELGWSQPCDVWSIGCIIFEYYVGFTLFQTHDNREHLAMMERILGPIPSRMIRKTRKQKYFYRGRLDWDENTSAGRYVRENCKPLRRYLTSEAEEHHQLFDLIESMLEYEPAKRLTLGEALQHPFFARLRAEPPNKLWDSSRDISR
# [19] = biological target: Dual specificity protein kinase CLK2 (Homo sapiens) (UniProt P49760); conditions: at 1 µM
# [20] = biological target: Dual specificity protein kinase CLK3 (Homo sapiens) (UniProt P49761); conditions: at 0.1 µM
# Sequence of Dual specificity protein kinase CLK3 (Homo sapiens) (P49761 whole entry, looked up): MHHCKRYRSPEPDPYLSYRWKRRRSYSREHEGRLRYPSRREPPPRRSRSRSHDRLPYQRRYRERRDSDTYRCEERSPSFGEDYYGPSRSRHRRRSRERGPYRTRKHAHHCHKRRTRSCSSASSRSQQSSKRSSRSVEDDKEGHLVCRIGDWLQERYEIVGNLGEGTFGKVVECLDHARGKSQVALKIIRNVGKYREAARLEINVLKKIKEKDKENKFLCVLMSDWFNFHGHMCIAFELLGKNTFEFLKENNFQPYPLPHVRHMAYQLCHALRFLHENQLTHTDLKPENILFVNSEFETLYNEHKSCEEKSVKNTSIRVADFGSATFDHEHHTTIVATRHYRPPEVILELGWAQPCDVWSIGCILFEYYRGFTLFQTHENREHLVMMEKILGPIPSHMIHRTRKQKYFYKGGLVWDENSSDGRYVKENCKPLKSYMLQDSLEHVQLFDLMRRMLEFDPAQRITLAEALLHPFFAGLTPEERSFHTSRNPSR
# Sequence of Casein kinase I isoform gamma-2 (Homo sapiens) (P78368 whole entry, looked up, canonical isoform): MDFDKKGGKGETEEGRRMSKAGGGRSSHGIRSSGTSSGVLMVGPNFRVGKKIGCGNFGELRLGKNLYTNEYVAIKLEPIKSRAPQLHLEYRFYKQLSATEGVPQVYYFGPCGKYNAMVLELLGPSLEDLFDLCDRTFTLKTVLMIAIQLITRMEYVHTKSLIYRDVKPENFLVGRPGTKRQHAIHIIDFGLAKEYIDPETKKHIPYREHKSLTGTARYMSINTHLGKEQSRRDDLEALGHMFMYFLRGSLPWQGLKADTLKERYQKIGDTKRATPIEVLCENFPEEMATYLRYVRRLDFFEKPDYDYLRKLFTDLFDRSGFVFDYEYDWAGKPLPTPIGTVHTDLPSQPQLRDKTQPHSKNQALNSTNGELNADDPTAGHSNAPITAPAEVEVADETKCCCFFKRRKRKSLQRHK
# Sequence of Casein kinase I isoform gamma-3 (Homo sapiens) (Q9Y6M4 whole entry, looked up, canonical isoform): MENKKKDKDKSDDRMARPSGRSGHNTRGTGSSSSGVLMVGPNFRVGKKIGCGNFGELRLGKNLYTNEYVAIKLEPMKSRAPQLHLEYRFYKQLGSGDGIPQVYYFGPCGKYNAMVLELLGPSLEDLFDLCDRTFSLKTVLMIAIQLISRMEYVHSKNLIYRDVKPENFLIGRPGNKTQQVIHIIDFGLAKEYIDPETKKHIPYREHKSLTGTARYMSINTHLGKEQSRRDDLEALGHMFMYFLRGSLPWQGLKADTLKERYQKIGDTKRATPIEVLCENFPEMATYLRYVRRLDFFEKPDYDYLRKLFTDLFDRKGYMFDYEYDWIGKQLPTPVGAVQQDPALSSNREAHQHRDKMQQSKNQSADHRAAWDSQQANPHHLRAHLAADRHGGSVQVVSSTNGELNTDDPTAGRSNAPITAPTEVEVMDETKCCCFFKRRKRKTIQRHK
compound,measurement,setting,value
CS(=O)(=O)CCNCc1ccc(-c2ccc3ncnc(Nc4ccc(OCc5cccc(C(F)(F)F)c5)cc4)c3c2)o1,inhibition,[1],3.89%
same,inhibition,[2],3.14%
same,inhibition,[3],2.45%
same,inhibition,[4],1.34%
same,inhibition,[5],0.34%
same,inhibition,[6],2.27%
same,inhibition,[7],1.87%
same,inhibition,[8],2.01%
same,inhibition,[9],3.44%
same,inhibition,[10],-1.58%
same,inhibition,[11],1.01%
same,inhibition,[12],3.72%
same,inhibition,[13],2.89%
same,inhibition,[14],0.15%
same,inhibition,[15],0.08%
same,inhibition,[16],0.44%
same,inhibition,[17],1.5%
same,inhibition,[18],0.99%
same,inhibition,[19],1.97%
same,inhibition,[20],1.09%
CN(C)CCNC(=O)Nc1ccc(N(C)c2ccnc(Nc3ccc(CS(C)(=O)=O)cc3)n2)cc1,inhibition,[1],4.71%
same,inhibition,[2],2.93%
same,inhibition,[3],4.26%
same,inhibition,[4],0.42%
same,inhibition,[5],2.58%
same,inhibition,[6],1.03%
same,inhibition,[7],0.46%
same,inhibition,[8],3.93%
same,inhibition,[9],5.24%
same,inhibition,[10],1.45%
same,inhibition,[11],0.2%
same,inhibition,[12],3.81%
same,inhibition,[13],4.81%
same,inhibition,[14],0.85%
same,inhibition,[15],2.57%
same,inhibition,[16],0.28%
same,inhibition,[17],4.3%
same,inhibition,[18],0.9%
same,inhibition,[19],3.79%
same,inhibition,[20],2.16%
COc1cc2c(cc1Nc1nc(Nc3cccc(F)c3C(N)=O)c3cc[nH]c3n1)N(C(=O)CN1CCN(C(C)C)CC1)CC2,inhibition,[1],5.31%
same,inhibition,[2],3.51%
same,inhibition,[3],7.32%
same,inhibition,[4],2.14%
same,inhibition,[5],0.55%
same,inhibition,[6],3.46%
same,inhibition,[7],1.57%
same,inhibition,[8],0.67%
same,inhibition,[9],0.45%
same,inhibition,[10],-1.81%
same,inhibition,[11],-0.76%
same,inhibition,[12],1.15%
same,inhibition,[13],1.2%
same,inhibition,[14],0.64%
same,inhibition,[15],0.27%
same,inhibition,[16],-4.06%
same,inhibition,[17],-0.78%
same,inhibition,[18],6.86%
same,inhibition,[19],45.4%
same,inhibition,[20],0.88%
Cc1nnc(-c2cccc(-c3ccc(C(=O)NCC4CC4)cc3)c2)o1,inhibition,[1],4.15%
same,inhibition,[2],3.29%
same,inhibition,[3],3.17%
same,inhibition,[4],-0.13%
same,inhibition,[5],2.72%
same,inhibition,[6],2.01%
same,inhibition,[7],13.5%
same,inhibition,[8],4.78%
same,inhibition,[9],4.88%
same,inhibition,[10],3.15%
same,inhibition,[11],-0.73%
same,inhibition,[12],1.46%
same,inhibition,[13],2.47%
same,inhibition,[14],0.47%
same,inhibition,[15],1.45%
same,inhibition,[16],2.21%
same,inhibition,[17],4.2%
same,inhibition,[18],1.61%
same,inhibition,[19],1.14%
same,inhibition,[20],2.84%
Nc1nccc(-c2c(-c3ccc(F)cc3)ncn2C2CCNCC2)n1,inhibition,[1],1.81% and 6.64%
same,inhibition,[2],-1.77% and 1.52%
same,inhibition,[3],15.6% and 20.3%
same,inhibition,[4],0.24% and 0.46%
same,inhibition,[5],2.44% and 1.3%
same,inhibition,[6],4.08% and 1.21%
same,inhibition,[7],-7.29% and 6.19%
same,inhibition,[8],-1.76% and 0.82%
same,inhibition,[9],-0.76% and 1.53%
same,inhibition,[10],-0.31% and 0.39%
same,inhibition,[11],-1.14% and -1.16%
same,inhibition,[12],0.24% and -0.14%
same,inhibition,[13],0.89% and 0.97%
same,inhibition,[14],0.29% and 0.63%
same,inhibition,[15],1.43% and 1.29%
same,inhibition,[16],-5.67% and 1.15%
same,inhibition,[17],-4.19% and 1.96%
same,inhibition,[18],2.07% and 0.24%
same,inhibition,[19],11.9% and 2.02%
same,inhibition,[20],-0.13% and 1.41%
CCS(=O)(=O)c1ccc(OC)c(Nc2ncc(-c3cccc(C(C)=O)c3)o2)c1,inhibition,[1],1.92%
same,inhibition,[2],1.93%
same,inhibition,[3],1.37%
same,inhibition,[4],0.64%
same,inhibition,[5],1.52%
same,inhibition,[6],1.87%
same,inhibition,[7],6.76%
same,inhibition,[8],3.84%
same,inhibition,[9],8.73%
same,inhibition,[10],0.35%
same,inhibition,[11],1.82%
same,inhibition,[12],2.53%
same,inhibition,[13],3.06%
same,inhibition,[14],1.03%
same,inhibition,[15],3.09%
same,inhibition,[16],4.78%
same,inhibition,[17],5.56%
same,inhibition,[18],28.6%
same,inhibition,[19],82.8%
same,inhibition,[20],1.61%
NC(=O)c1ccc2c(-c3ccnc(NCCCO)n3)c(-c3ccc(F)cc3)nn2c1,inhibition,[1],19.9%
same,inhibition,[2],8.09%
same,inhibition,[3],29%
same,inhibition,[4],1.5%
same,inhibition,[5],1.54%
same,inhibition,[6],-0.03%
same,inhibition,[7],1.7%
same,inhibition,[8],3.22%
same,inhibition,[9],4.45%
same,inhibition,[10],2.38%
same,inhibition,[11],-1.28%
same,inhibition,[12],3.3%
same,inhibition,[13],4.76%
same,inhibition,[14],0.91%
same,inhibition,[15],0.98%
same,inhibition,[16],-6.31%
same,inhibition,[17],1.97%
same,inhibition,[18],2.88%
same,inhibition,[19],2.32%
same,inhibition,[20],0.97%
Fc1cccc(COc2ccc(Nc3ncncc3C#Cc3ccccc3)cc2Cl)c1,inhibition,[1],4.69%
same,inhibition,[2],4.31%
same,inhibition,[3],4.88%
same,inhibition,[4],0.35%
same,inhibition,[5],1.89%
same,inhibition,[6],1.7%
same,inhibition,[7],5.5%
same,inhibition,[8],4.38%
same,inhibition,[9],4.99%
same,inhibition,[10],1.59%
same,inhibition,[11],-2.37%
same,inhibition,[12],2.27%
same,inhibition,[13],2.61%
same,inhibition,[14],1.02%
same,inhibition,[15],1.31%
same,inhibition,[16],3.3%
same,inhibition,[17],2.89%
same,inhibition,[18],1.45%
same,inhibition,[19],2.09%
same,inhibition,[20],2.41%
CN1CCC(n2cnc(-c3ccc(F)cc3)c2-c2ccnc(NCCO)n2)CC1,inhibition,[1],5.84%
same,inhibition,[2],4.27%
same,inhibition,[3],10.2%
same,inhibition,[4],0.37%
same,inhibition,[5],1.31%
same,inhibition,[6],1.69%
same,inhibition,[7],-0.92%
same,inhibition,[8],4.05%
same,inhibition,[9],4.55%
same,inhibition,[10],1.13%
same,inhibition,[11],-0.43%
same,inhibition,[12],2.07%
same,inhibition,[13],2.04%
same,inhibition,[14],0.67%
same,inhibition,[15],0.7%
same,inhibition,[16],3.75%
same,inhibition,[17],2.73%
same,inhibition,[18],1.02%
same,inhibition,[19],2.41%
same,inhibition,[20],3.29%
COC(=O)Nc1nc2ccc(Oc3ccc(NC(=O)Nc4cc(C(F)(F)F)ccc4F)cc3)cc2s1,inhibition,[1],-0.08%
same,inhibition,[2],-1.45%
same,inhibition,[3],0.18%
same,inhibition,[4],0.44%
same,inhibition,[5],3.26%
same,inhibition,[6],1.75%
same,inhibition,[7],3.03%
same,inhibition,[8],1.36%
same,inhibition,[9],2.74%
same,inhibition,[10],0.88%
same,inhibition,[11],-0.71%
same,inhibition,[12],0.7%
same,inhibition,[13],2.02%
same,inhibition,[14],0.77%
same,inhibition,[15],1.66%
same,inhibition,[16],0.38%
same,inhibition,[17],2.05%
same,inhibition,[18],0.47%
same,inhibition,[19],3.04%
same,inhibition,[20],0.06%
CCN1CCC(C(=O)Nc2n[nH]c3nnc(-c4cccc(F)c4F)cc23)CC1,inhibition,[1],-0.17%
same,inhibition,[2],0.17%
same,inhibition,[3],1.35%
same,inhibition,[4],3.89%
same,inhibition,[5],22.6%
same,inhibition,[6],3.86%
same,inhibition,[7],20.4%
same,inhibition,[8],3.75%
same,inhibition,[9],12.4%
same,inhibition,[10],2.37%
same,inhibition,[11],16.7%
same,inhibition,[12],5.92%
same,inhibition,[13],36.6%
same,inhibition,[14],2.96%
same,inhibition,[15],14.1%
same,inhibition,[16],5.64%
same,inhibition,[17],28.9%
same,inhibition,[18],-0.21%
same,inhibition,[19],2.56%
same,inhibition,[20],1.25%
FC(F)(F)CNc1nccc(-c2cnn3ncccc23)n1,inhibition,[1],14.1%
same,inhibition,[2],3.44%
same,inhibition,[3],10.6%
same,inhibition,[4],4.59%
same,inhibition,[5],29.1%
same,inhibition,[6],1.79%
same,inhibition,[7],14.1%
same,inhibition,[8],4.11%
same,inhibition,[9],16.4%
same,inhibition,[10],1.36%
same,inhibition,[11],11.2%
same,inhibition,[12],2.33%
same,inhibition,[13],10.8%
same,inhibition,[14],3.62%
same,inhibition,[15],22.9%
same,inhibition,[16],0.9%
same,inhibition,[17],3.37%
same,inhibition,[18],5.19%
same,inhibition,[19],51%
same,inhibition,[20],0.47%
